High-throughput results from PubChem.
Sampled rows, rich in hits. Any-hit rate of the full collection: about 6.9%.
Vif-A3G inh = qHTS for Inhibitors of Vif-A3G Interactions: qHTS | DNA dC->dU-editing enzyme APOBEC-3G (Homo sapiens), Q9HC16 | HeLa A3G-eYFP + Vif (tagged APOBEC3G with the HIV-1 protein that degrades it), YFP fluorescence, overnight | Potency, µM (series often up to 46.1 µM), for inactives: top-dose activity, negative = active, hits mostly inhibitors | 410,000 compounds, 0.076% hits | AID 602310, 2012; also: potency is read from the fitted curve at half-maximal effect; % is scaled to controls: 0 for no effect and ±100 for the full control effect; nearly all actives have a fitted effect of over 60% in size
Target sequence (Q9HC16 whole entry, looked up): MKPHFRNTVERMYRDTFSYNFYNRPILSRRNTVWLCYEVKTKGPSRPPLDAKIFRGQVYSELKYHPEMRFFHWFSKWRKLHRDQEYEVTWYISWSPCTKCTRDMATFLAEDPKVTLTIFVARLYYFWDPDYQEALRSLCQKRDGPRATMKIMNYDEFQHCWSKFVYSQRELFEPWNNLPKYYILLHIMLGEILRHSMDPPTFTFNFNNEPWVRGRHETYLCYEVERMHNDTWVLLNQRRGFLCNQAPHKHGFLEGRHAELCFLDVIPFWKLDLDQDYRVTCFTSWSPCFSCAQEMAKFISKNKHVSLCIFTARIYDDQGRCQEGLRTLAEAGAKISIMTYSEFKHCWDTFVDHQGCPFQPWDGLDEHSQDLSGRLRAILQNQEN
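Read-out is eYFP fluorescence (Ex 488/Em 500-530) from Vif-expressing HeLa A3G-eYFP cells; more signal means A3G escaped Vif-mediated degradation. Cells plated overnight, compound pinned in, incubated overnight at 37 deg C.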
SW480 rereplic = A quantitative high throughput screen for small molecules that induce DNA re-replication in SW480 colon adenocarcinoma cells. SW480 DNA re-replication, Hoechst DNA content imaging, 48 h. Potency, µM (titrated, usually from 46.1 µM), without a hit: at the highest dose re-replication activation, usual class: activators. 340,000 compounds, 1.8% hits. AID 624297, 2012; also: potency is read from the fitted curve at half-maximal effect; % of control where 0% means no effect; nearly all actives have a fitted effect of over 55% in size
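Image-based DNA-content assay: after two days of treatment, nuclei were labelled with the DNA dye Hoechst and imaged, and hits were compounds raising the count of nuclei showing high fluorescence intensity.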
IL1B secr inh = qHTS for Inhibitors of Inflammasome Signaling: IL-1-beta AlphaLISA Primary Screen | THP-1 LPS/ATP IL-1B secretion, AlphaLISA, 16 h; active compounds read low | activity change, % at 57.5 µM | 360,000 compounds, 4.7% hits | AID 743279, 2014; in the data active = activity change below about -50%; inconclusive = mostly about -30% to -49%; also: % is scaled to controls: 0 for no effect and ±100 for the full control effect
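Secreted IL-1B measured by AlphaLISA bead assay after 16 h compound exposure of THP-1 cells; compounds (final up to 57.5 uM) added 1 h before LPS (250 ng/mL) and ATP (1.25 mM) stimulation; lower signal means less secretion.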
MCF10A rereplic = A quantitative high throughput screen for small molecules that induce DNA re-replication in MCF 10a normal breast cells; MCF 10A DNA re-replication, Hoechst nuclear intensity, 48 h; 350,000 compounds, 2.9% hits; Potency, µM (titrated, usually from 46.1 µM), inactives show at the highest dose activity, positive = re-replication, actives largely listed as activators; also: potency is read from the fitted curve at half-maximal effect; % of control where 0% means no effect; nearly all actives have a fitted effect of over 50% in size
Giardia kill = Small Molecules that selectively kill Giardia lamblia: qHTS | 340,000 compounds, 0.15% hits | activity change, % at 7.66 µM, hits read low | Giardia lamblia trophozoite viability; in the data active = activity change below about -80%; inconclusive = between about -30% and that limit;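 also: parasites exposed to compound for two days anaerobically before the ATP read; % is scaled to controls: 0 for no effect and ±100 for the full control effect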
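Compounds were tested on trophozoites seeded at 100 cells/well and held 48 hrs at 37 deg C anaerobically. An ATP-based luminescent kit measured the remaining live cells.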
Vif-A3F inh = qHTS for Inhibitors of Vif-A3F Interactions: qHTS | HeLa A3F-eYFP + Vif (tagged APOBEC3F with the HIV-1 protein that degrades it), YFP fluorescence increase | Potency, µM (titrated, usually from 46.1 µM), inactives show at the top dose activity, negative = active | 390,000 compounds, 0.2% hits; also: potency is read from the fitted curve at half-maximal effect; % of control where 0% means no effect; nearly all actives have a fitted effect of over 65% in size
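HeLa cells stably expressing Vif plus C-terminally eYFP-tagged A3F were seeded, incubated overnight at 37 deg C, dosed with compound, incubated overnight again at 37 deg C. Yellow fluorescence (Ex 488/Em 500-530) reported blocked Vif-mediated A3F-eYFP degradation.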
Starred values were filed as active, the others as inactive; ? = inconclusive; nt = no result shown; ! = a repeat was not active; [ ] = dose if it differs, or a comment. Unless noted, calls follow the shape of the dose curve; as a rule, active = well fitted curve in the direction sought with a large enough effect; inconclusive = small, poorly fitted or top-dose-only effect, or another doubt; inactive = no such curve, though single readings can be large; an effect the other way counts as inactive or inconclusive.

SMILES	Vif-A3G inh	SW480 rereplic	IL1B secr inh	MCF10A rereplic	Giardia kill	Vif-A3F inh
COc1cc(C=O)cc(OC)c1[N+](=O)[O-]	-5.7%	nt	nt	nt	nt	nt
N#Cc1ccc(-c2cccs2)nc1SCc1cccnc1	-64.6%	0.731µM*	92.8	0.411µM*	-21.9	-18.8%
CN(C)CCCn1cnc2c(c1=N)C(c1ccccc1)c1ccc3ccccc3c1O2 (stereo not given)	-8.3%	4.5%	-9.7	18.4µM*	?	?
COc1ccc(CCNC(=O)C2CC(=O)N(c3ccc(C(C)(C)C)cc3)C2)cc1OC (stereo not given)	2.7%	-1.8%	0.4	0.581µM*	13.7	10.7%
O=C(CCC1CCCCC1)NNC(=O)c1cnccn1	-5.9%	2.91µM*	56.0	?	-21.6	-6.0%
Cc1c(/C=C/C(=O)c2cccs2)cnn1C	0.1%	?	-22.9	20.6µM*	4.5	2.5%
O=C(O)CN(CCN(CC(=O)O)CC(=O)O)CCN(CC(=O)O)CC(=O)O	nt	23.7µM*!	nt	-7.7%[0.169 µM]	nt	nt
O=C(c1cnn(-c2cccc(F)c2)c1)c1ccccc1O	-1.4%	9.9%	-8.0	?	-8.4	7.3%
O=C(Nc1cc(Cl)cc(Cl)c1)c1cnn2c1NC(=C1CC1)C=C2C(F)F	3.7%	nt	nt	nt	nt	nt
COc1ccc(CNc2nc3ccccc3n2CCN2CCCCC2)cc1	2.9%	-2.6%	?	?	-29.6	-22.4%
CCOC(=O)c1ccccc1NC(=O)Cn1c(=O)n(-c2cccc(C)c2)c(=O)c2c1c1cc(C)ccc1n2C	-0.9%	nt	nt	nt	nt	3.0%
C=CCSc1nnc(CNC(=O)c2ccc(Cl)cc2)n1CC	-6.8%	5.8%	-69.2*	1.8%	-25.7	5.8%
CC1(C)Cc2c(C#N)c(NCc3ccco3)nc(-c3ccco3)c2CO1	-7.4%	?	3.0	14.3%	-26.5	0.3%
Cc1sc2ncn(CC(=O)NCCCC(=O)N3CCC(C)CC3)c(=O)c2c1C	0.4%	0.2%	15.0	-5.4%	-21.1	0.0%
Cc1ccccc1-c1noc(-c2nnn(-c3ccccc3C)c2N)n1	-4.8%	nt	nt	nt	nt	-0.9%
COc1ccccc1C/C(N)=N/OC(=O)/C=C/c1ccccc1	-1.8%	2.7%	-56.5*	-0.2%	-2.1	4.7%
C=Cc1ccc(Cn2c(=O)cc(C)c3c(C)nn(C)c32)cc1	3.0%	nt	nt	nt	nt	-1.0%
Cc1ccc(NC(=S)N2CCC(c3nc4ccccc4s3)CC2)cc1	-1.1%	-2.1%	-50.2*	19.7%	-0.1	0.7%
COc1nn(C(C)C(=O)N2N=C(C(F)F)CC2(O)C(F)F)cc1[N+](=O)[O-] (stereo not given)	-7.8%	-10.4%	2.4	10.1%	-81.6*	0.5%
Cc1ccc(-n2c(C)cc(/C=c3/sc4nc5ccccc5n4c3=O)c2C)cc1	0.0%	1.1%[9.22 µM]	-9.3	9.2µM*	4.4	nt
Cc1onc(-c2c(F)cccc2Cl)c1C(=O)Nc1sc2c(c1C(N)=O)CCC2	-3.3%	?	?	5.01µM*	-9.1	-9.8%
COc1ccc(CNC(=O)c2cc3c(=O)n(C)c4ccccc4c3n2C)c(OC)c1	-5.5%	nt	nt	nt	nt	6.7%
COC(=O)C1=CN(Cc2ccc(F)cc2)C=C(C(=O)OC)C1c1cc(OC)c(OC)c(OC)c1	-6.7%	23.3%	-18.1	1.6%	-17.8	1.6%
CCN1CCOC(=O)C1CC(=O)Nc1ccc(C)c(Cl)c1 (stereo not given)	-5.7%	nt	nt	nt	nt	-7.6%
COc1ccccc1C(=O)Nc1ccc2nc(SCCOc3ccccc3C)sc2c1	0.4%	nt	nt	nt	nt	-0.3%
SMILES	Vif-A3G inh	SW480 rereplic	IL1B secr inh	MCF10A rereplic	Giardia kill	Vif-A3F inh
Oc1ccccc1-c1nc(NC2CCCC2)c2ccccc2n1	-4.4%	-2.5%	-12.3	?	-13.4	1.8%
O=C(Nc1cc(-c2nc3ccccc3o2)ccc1Cl)c1sc2c([N+](=O)[O-])cccc2c1Cl	1.9%	nt	nt	nt	nt	0.2%
CCCCCCCC1CC(CSC(=N)N)OC1=O (stereo not given)	4.7%	1.0%	-98.5*	?	-6.0	-13.1%
C=C1C(=O)[C@@]23[C@H](O)C[C@@H]4C(C)(C)CC[C@H](O)[C@]4(C)[C@@H]2C[C@H](O)[C@@H]1[C@H]3O	?	2.59µM*	?	6.51µM*	-8.2	-5.9%
Cc1cc(/C=C2\SC(=S)N(C)C2=O)c(C)n1-c1cccc(O)c1	-11.7%	17.1%	0.0	13µM*	-13.1	?
CCCCCCCCNCCS(=O)(=O)NCc1ccc(OC)cc1	-2.1%	4.6%	-50.3*	?	-7.8	3.9%
COc1ccc(CNC(=O)c2c(C)oc3c2C(=O)c2ccccc2C3=O)cc1	-20.9%	20.6µM*	37.2	4.61µM*	?	2.0%
CC(C)CCNc1nc(-c2ccco2)c2c(c1C#N)CCCC2	-1.0%	?	20.0	7.31µM*	-18.3	3.7%
N#C/C(=C\Nc1ccc2c(c1)OCCO2)c1nc(-c2ccccc2)cs1	2.7%	?	23.7	?	2.6	-7.6%
O=C(NCc1cccc(Br)c1)c1cccn1-c1nnc(N2CCCCC2)s1	-1.5%	nt	nt	nt	nt	3.5%
N#C/C(=C\c1ccco1)C(=O)NCc1ccccc1	0.7%	-160.0%	0.0	-4.4%	-3.1	0.3%
CCN1CCOC(CC(=O)Nc2cccc([N+](=O)[O-])c2)C1=O (stereo not given)	-3.2%	109.1%	nt	20.6µM*	-4.2	6.1%
CCOC(=O)c1cc(-c2ccccc2)sc1NC(=O)C(C)OC(=O)c1cccc(S(=O)(=O)N(C)C)c1 (stereo not given)	1.4%	-2.3%	?	?	-6.8	1.5%
CC12CCC=CC1C(c1ccc(F)c(/C=C/c3ccccc3)c1)N(Cc1ccccc1)C2=O (stereo not given)	-2.0%	nt	nt	nt	8.9	nt
CCS/C(N)=N/N=C/c1cc(C)ccc1O	-0.6%	?	-55.1*	8.4%	-15.4	0.8%
O=C1CC(c2ccccc2)=NN1c1nc(-c2ccccc2)cs1	1.8%	0.3%	38.3	16.4µM*	18.7	-4.4%
COc1ccc(N/C=C/C(=O)c2ccccc2)cc1	-4.6%	0.5%	-3.4	2.3%	4.3	-17.9%
CO[C@H]1OC2O[C@@]3(C)CC[C@H]4[C@H](C)CC[C@@H]([C@H]1C)[C@@]24OO3 (stereo not given in full)	nt	?	nt	6.0%	nt	nt
COc1ccc(C2c3ccc4ccccc4c3Oc3ncn(CCO)c(=N)c32)cc1 (stereo not given)	?	?	-100.4*	?	2.7	-2.1%
O=S(=O)(Nc1cccnc1)c1cccc2ccccc12	-4.9%	nt	nt	nt	1.5	nt
CCC(CC)C(=O)Nc1ccc2nc(SCC(=O)N3CCCC3)sc2c1	0.1%	nt	nt	nt	nt	-8.5%
COC(=O)c1cc2sc(C)cc2n1CC(=O)Nc1cccc(SC)c1	1.0%	nt	nt	nt	nt	-4.0%
